{
  "source": "the supplement of paper PMC8387472",
  "note": "Counter-ions that a name gives are not always drawn. ± gives the standard deviation of the averaged measurements.",
  "data": [
    {"tested_on": "mESC LDLR-Dup GFP reporter (SpCas9 MH-deletion repair)", "assay": "fraction of GFP+ cells relative to DMSO control (fold change); higher = more MH-deletion repair to in-frame LDLR (or more editing)", "conditions": "2 µM; 7 days post-transfection", "values": [
      {"smiles": "CCOC(=O)NCCCC(=O)NCCc1ccccc1", "fraction of GFP+ cells": "0.748 ± 0.18"},
      {"smiles": "C/C(=C\\C(=O)OCCCCCCCCC(=O)O)C[C@@H]1OC[C@H](C[C@@H]2O[C@H]2[C@@H](C)[C@H](C)O)[C@@H](O)[C@H]1O", "note": "[Mupirocin]", "fraction of GFP+ cells": "1.12 ± 0.3"},
      {"smiles": "COc1nc(OCc2cccc(-c3ccccc3)c2C)ccc1CNCCNC(C)=O", "note": "[bms202 (PD-1/PD-L1 inhibitor 2]", "fraction of GFP+ cells": "1.04 ± 0.3"},
      {"smiles": "NC[C@@](O)(c1ccc(Cl)cc1)c1ccc(-c2cn[nH]c2)cc1", "fraction of GFP+ cells": "1.33 ± 0.93"},
      {"smiles": "O=c1nc(N2CCOCC2)oc2c(-c3cccc4c3sc3ccccc34)cccc12", "fraction of GFP+ cells": "0.761 ± 0.24"},
      {"smiles": "Nc1[nH]cnc2ncnc1-2", "note": "[Adenine]", "fraction of GFP+ cells": "0.896 ± 0.31"},
      {"smiles": "Cc1ccc(S(=O)(=O)c2ccc([N+](=O)[O-])o2)cc1", "fraction of GFP+ cells": "1.39 ± 0.46"},
      {"smiles": "O=S(=O)(c1cccc2cnccc12)N1CCCNCC1", "note": "[Fasudil (HA-1077) HCl]", "fraction of GFP+ cells": "2.2 ± 0.25"},
      {"smiles": "CCn1cc(C(=O)O)c(=O)c2cc(F)c(N3CCNCC3)cc21", "note": "[Norfloxacin]", "fraction of GFP+ cells": "1.01 ± 0.13"},
      {"smiles": "CNC(=O)c1nn(C)c2c1C(C)(C)Cc1cnc(Nc3ccc(N4CCN(C)CC4)cc3)nc1-2", "fraction of GFP+ cells": "0.352 ± 0.06"},
      {"smiles": "C[C@H]1CNCCCN1S(=O)(=O)c1cccc2cncc(F)c12", "note": "[Ripasudil (K-115) hydrochloride dihydrate]", "fraction of GFP+ cells": "1.31 ± 0.45"},
      {"smiles": "COc1ccc(CCNCc2ccc(OCc3ccc(Cl)nc3)c(OC)c2)cc1OC", "fraction of GFP+ cells": "1.56 ± 0.28"},
      {"smiles": "CC(=O)c1cc([N+](=O)[O-])c(Sc2ccc(F)cc2F)s1", "fraction of GFP+ cells": "0.785 ± 0.22"},
      {"smiles": "CC(C)[C@H](CO)Nc1nc(Nc2cccc(Cl)c2)c2ncn(C(C)C)c2n1", "note": "[Purvalanol A]", "fraction of GFP+ cells": "0.716 ± 0.095"},
      {"smiles": "CCC[C@H](NC(=O)/C(C#N)=C/c1cccc(Br)n1)c1ccccc1", "note": "[Degrasyn (WP1130)]", "fraction of GFP+ cells": "0.638 ± 0.12"}
    ]}
  ]
}
